Measurements reported in paper PMC4336329 (PLoS ONE, 2015).
Screen size: about 310,000 compounds; about 14,000 (4.5%) showed an effect of 50% or more. Effects have a minus sign here. Only a selection was taken, and strong results are over-represented in it overall.

Biological target: human ether-à-go-go-related gene (hERG) potassium channel (human, UniProt Q12809)
Assay: primary screen, population patch clamp on CHO cells stably expressing hERG; higher = less effect of the substance
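Note: peak tail current of the secondary pulse compared with the same well before compound.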

Chain of human ether-à-go-go-related gene (hERG) potassium channel (Q12809 whole entry, looked up): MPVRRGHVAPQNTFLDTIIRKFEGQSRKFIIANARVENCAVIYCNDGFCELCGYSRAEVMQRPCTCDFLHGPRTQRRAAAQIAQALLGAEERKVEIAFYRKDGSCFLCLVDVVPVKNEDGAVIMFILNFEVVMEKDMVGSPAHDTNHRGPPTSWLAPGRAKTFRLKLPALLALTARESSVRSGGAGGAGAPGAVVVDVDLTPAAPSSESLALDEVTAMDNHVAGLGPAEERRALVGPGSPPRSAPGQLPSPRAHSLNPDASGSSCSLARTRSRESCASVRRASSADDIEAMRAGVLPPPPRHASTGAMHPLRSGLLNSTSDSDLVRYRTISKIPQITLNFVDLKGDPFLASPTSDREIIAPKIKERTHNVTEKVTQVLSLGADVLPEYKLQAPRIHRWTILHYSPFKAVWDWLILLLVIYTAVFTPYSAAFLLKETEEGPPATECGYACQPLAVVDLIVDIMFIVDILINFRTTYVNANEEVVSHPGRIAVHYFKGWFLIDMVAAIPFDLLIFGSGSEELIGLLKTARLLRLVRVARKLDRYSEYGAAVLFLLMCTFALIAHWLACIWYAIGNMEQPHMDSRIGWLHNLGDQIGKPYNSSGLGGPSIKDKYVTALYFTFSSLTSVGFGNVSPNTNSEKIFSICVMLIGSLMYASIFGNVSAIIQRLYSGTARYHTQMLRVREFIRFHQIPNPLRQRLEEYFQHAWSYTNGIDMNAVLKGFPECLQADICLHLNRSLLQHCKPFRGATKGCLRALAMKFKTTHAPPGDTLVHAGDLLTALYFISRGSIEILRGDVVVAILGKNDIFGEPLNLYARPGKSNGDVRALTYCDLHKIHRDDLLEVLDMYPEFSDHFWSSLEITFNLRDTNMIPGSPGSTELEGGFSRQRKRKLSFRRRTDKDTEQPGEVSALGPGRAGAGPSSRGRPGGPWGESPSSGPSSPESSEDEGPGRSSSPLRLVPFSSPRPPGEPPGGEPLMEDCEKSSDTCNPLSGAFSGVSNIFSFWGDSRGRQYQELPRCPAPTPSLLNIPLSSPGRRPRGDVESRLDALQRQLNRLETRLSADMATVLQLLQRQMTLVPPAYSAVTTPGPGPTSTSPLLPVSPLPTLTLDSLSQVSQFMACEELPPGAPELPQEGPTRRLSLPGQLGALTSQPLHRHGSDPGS

Structure (SMILES) | hERG current change (%, negative = inhibition) at 10uM
O=C(O)Cc1csc(-c2cccc(F)c2)n1 | 19.1%
OCCOc1ccc(CN2CCN(CCCc3ccccc3)C(CCO)C2)cc1 (stereo not shown) | -63.3%
O=C(c1cc(-c2ccc(Cl)cc2)n[nH]1)N1CCN(C(=O)c2ccco2)CC1 | -68.9%
COc1ccccc1OCc1ccc(C(=O)Nc2ccccc2)cc1 | 11.1%
CCCCn1c(SCC(=O)NC2CCCC2)nc2ccccc2c1=O | -4.43%
NS(=O)(=O)c1ccc(CNS(=O)(=O)c2ccc3ccccc3c2)cc1 | 1.74%
CN1CCCN(C(=O)COc2ccc(F)cc2F)CC1 | -3.55%
COc1ccc(-n2c(COc3ccccc3)nnc2SCc2ccc(C#N)cc2)cc1 | -39.4%
O=C(NCCc1ccc(Cl)cc1)c1cccs1 | -3.58%
OCCN=C1CCCc2c1[nH]c1ccc(Br)cc21 | 6.45%
c1ccc(C[C@H]2CNCCN2CC2(c3ccccc3)CC2)cc1 | -14.9%
COCc1cc(CN2CCCC(C(=O)Nc3ccc(-c4ccco4)cc3)C2)ccc1OC (stereo not shown) | -7.12%
COc1ccc(-c2cn(-c3ccc(Br)cc3)c3[n+]2CCS3)cc1.[Br-] | -66.7%
CN1CCN(c2ccc([N+](=O)[O-])cc2NC(=O)c2ccccc2Cl)CC1 | -71.1%
COc1ccc(C(=O)C2CCCN(Cc3cccn3-c3nccs3)C2)cc1F (stereo not shown) | -83.5%
Cc1ccc(S(=O)(=O)N(C)Cc2nc(-c3ccc(Br)cc3)no2)cc1 | 4.12%
O=C(Nc1cccc(-c2cccc(Cl)c2)c1)C1CCN(Cc2ccon2)CC1 | -52.7%
O=C(COC(=O)c1ccccc1C(=O)c1ccccc1)NCCc1ccc(Cl)cc1Cl | -31.9%
COc1cc(/C=C/C(=O)Nc2ccccc2C(F)(F)F)cc(OC)c1OC | -5.76%
CCOc1ccc(NC(=O)COC(=O)c2c(OC)cccc2OC)cc1 | -1.27%
CN1CCN(CC(=O)Nc2ccc(Cl)cc2Cl)CC1 | -69.4%
COCCSc1nnc(NS(=O)(=O)c2ccc(F)cc2)s1 | 3.84%
COc1ccc(-n2c(COc3ccc(Cl)cc3)nnc2SCc2ccc(C#N)cc2)cc1 | 0.977%
COc1cccc(N2C(=O)CN(Cc3ccc(OC)c(OC)c3)C2=S)c1 | 17%
COc1ccc(C(=O)Nc2ccccc2C(=O)NCC2CCCO2)cc1 (stereo not shown) | 4.28%
COc1cc(OC)cc(C(=O)OCC(=O)NCc2ccc3c(c2)OCO3)c1 | 12.9%
COc1ccc(Nc2nc(C(=O)NCc3ccco3)cs2)cc1 | -14.4%
COc1ccc2cc(C(=O)C3CCCN(C(=O)c4cccnc4)C3)ccc2c1 (stereo not shown) | -25.1%

Structure (SMILES) | hERG current change (%, negative = inhibition) at 10uM
O=[N+]([O-])c1ccc(-c2ccccc2)c([As](=O)(O)O)c1 | 11.9%
CCCCn1c(CN2CCN(C(=O)OCC)CC2)nc2c1c(=O)[nH]c(=O)n2C | 6.72%
O=C(Nc1ccc2c(c1)CCC2)Nc1ccccc1F | -61.6%
CCCN1C2CCCC1CC(NC(=O)c1cccc(OC)c1)C2 (stereo not shown) | -16.4%
CCCCN(CC)CCNC(=O)CN1C(=O)COc2ccc(S(=O)(=O)N3CCCC3)cc21 | -3.34%
COc1ccc(NC(=S)Nc2ccc3cn[nH]c3c2)cc1 | -11.9%
COc1ccc(CNc2nc3ccccc3n2CCN2CCCCC2)cc1 | -59.7%
COc1ccc(CCNCc2ccccc2N2CCCC2)cc1.O=C(O)C(=O)O | -41.8%
COc1ccc(OC)c(S(=O)(=O)N2CCC(c3nc4ccccc4[nH]3)CC2)c1 | -55.7%
COc1ccc(NC(=O)CCc2nnc3ccc(N4CCN(c5cccc(OC)c5)CC4)nn23)cc1 | -22.8%
CCN(CC)c1ccc(NC(=O)CN2CCN(c3ccccn3)CC2)cc1 | -2.86%
N=c1c(-c2nc3ccccc3[nH]2)cc(C(=O)c2cccs2)nn1-c1ccccc1 | -50.2%
CCC(C(=O)O)n1nc(-c2ccccc2)c2cc(Cl)ccc21 (stereo not shown) | 13.8%
O=C(CSc1ccc2nnc(-c3ccccn3)n2n1)N1CCOCC1 | -24.5%
CC(C)(C)c1ccc(NC(=O)N2CCCN(c3ccc([N+](=O)[O-])cn3)CC2)cc1 | -25.9%
CN1CCN(C(=O)c2cccc(S(=O)(=O)N3CCCCC3)c2)CC1 | -7.44%
Cc1ccc(N2CC(C(=O)N3CCCCC3)CC2=O)cc1C (stereo not shown) | -21.2%
CCCNC(=O)c1n[nH]c2c1CC(C(C)(C)CC)CC2 (stereo not shown) | 1.27%
CC(CC(=O)NC1CCCCC1)S(=O)(=O)c1ccc2c(c1)NC(=O)CO2 (stereo not shown) | 5.72%
Br.COc1cccc(CNCC2CCCO2)c1 (stereo not shown) | 13.9%
CCOc1ccc(CN2CCNC(=O)C2CC(=O)NCCCC2CCCC2)cc1 (stereo not shown) | -34.1%
Cn1c(CNC(=O)OC(C)(C)C)nnc1SCC(=O)N1CCOCC1 | 8.91%
c1ccc(CCC2Cc3ccccc3N2)cc1 (stereo not shown) | -0.839%
CCOc1ccc(N(C(=O)/C=C/C(=O)Nc2cc(C)on2)C(C(=O)NC2CCCC2)c2ccccc2C)cc1 (stereo not shown) | -6.96%
COc1ccc(OC)c(C(=O)c2c(C)oc3cc([N+](=O)[O-])c(O)c([N+](=O)[O-])c23)c1 | 13.3%
O=C(N/C(=C\c1ccco1)C(=O)N1CCCC(CO)C1)c1ccccc1 (stereo not shown) | 15.6%
Cl.N=c1sccn1CC(=O)Nc1cccc(Oc2ccccc2)c1 | -65.5%
